Reference: article PMC5540273 (PLoS ONE, 2017)

Tests used:
Details in all cases: concentration: 1 μM, replicates: in singlicate; n = 1
MEK5 = test system: T1, MEK5
T1 construct: gene MAP2K5

MEK6 = test system: T2, MEK6
T2 construct: gene MAP2K6

MELK = test system: MELK
MERTK = test system: MERTK
MET = test system: MET
MINK = test system: T3, MINK
T3 construct: gene MINK1

MKK7 = test system: MKK7
MKNK1 = test system: MKNK1
MKNK2 = test system: MKNK2
MLCK = test system: T4, MLCK
T4 construct: gene MYLK3

MLK1 = test system: T5, MLK1
T5 construct: gene MAP3K9

MLK2 = test system: MLK2
MLK3 = test system: MLK3
MRCKA = test system: MRCKA
MRCKB = test system: T6, MRCKB
T6 construct: gene CDC42BPB

MST1R = test system: MST1R
MST1 = test system: T7, MST1
T7 construct: gene STK4

MST2 = test system: T8, MST2
T8 construct: gene STK3

MST3 = test system: T9, MST3
T9 construct: gene STK24

MST4 = test system: MST4
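Note: KINOMEscan kinase panel screen.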

Row | Compound | %Inh (MEK5) | %Inh (MEK6) | %Inh (MELK) | %Inh (MERTK) | %Inh (MET) | %Inh (MINK) | %Inh (MKK7) | %Inh (MKNK1) | %Inh (MKNK2) | %Inh (MLCK) | %Inh (MLK1) | %Inh (MLK2) | %Inh (MLK3) | %Inh (MRCKA) | %Inh (MRCKB) | %Inh (MST1R) | %Inh (MST1) | %Inh (MST2) | %Inh (MST3) | %Inh (MST4)
1 | Cc1ccc(-c2ccc3occ(-c4ccc(S(C)=O)cc4)c3c2)nn1 (stereo not drawn) | 0% | 0% | 0% | 0% | 0% | 0% | 0% | 0% | 0% | 5% | 0% | 10% | 0% | 0% | 0% | 0% | 0% | 0% | 0% | 0%
2 | Cc1nn2c(=O)cc(N3CCO[C@H](C)C3)nc2n1Cc1cccc(Cl)c1Cl [GSK2373693] | 19% | 0% | 2% | 17% | 0% | 0% | 0% | 0% | 19% | 0% | 0% | 5% | 9% | 0% | 60% | 0% | 20% | 0% | 0% | 0%
3 | CN(c1ccc(NC(=O)Nc2cccc(Cl)c2)cc1)c1ccnc(N)n1.Cl [GW830707] | 48% | 0% | 11% | 0% | 1% | 0% | 17% | 52% | 95.6% | 10% | 0% | 7% | 0% | 0% | 17% | 22% | 0% | 11% | 0% | 16%
4 | Nc1cccc(-c2ccc3c(N)n[nH]c3c2)c1 [GSK2193613] | 64% | 0% | 0% | 0% | 6% | 73% | 0% | 2% | 64% | 95.4% | 10% | 100% | 19% | 0% | 0% | 26% | 6% | 17% | 21% | 0%
5 | CN(C)CCNS(=O)(=O)c1ccc(-c2ccnc3[nH]ccc23)cc1 [GSK977620] | 71% | 100% | 92.6% | 72% | 0% | 4% | 6% | 0% | 77% | 18% | 3% | 24% | 0% | 4% | 46% | 27% | 17% | 9% | 0% | 0%
6 | Cc1cccc(Nc2nc(NCCN)ncc2C(N)=O)c1 [GSK1292139] | 99.2% | 19% | 1% | 3% | 29% | 87% | 0% | 13% | 15% | 14% | 85% | 0% | 61% | 2% | 0% | 14% | 35% | 38% | 23% | 23%
7 | O=C(Nc1n[nH]c2nc(-c3ccccc3)ccc12)C1CC1 [SB-708999] | 76% | 0% | 13% | 27% | 0% | 71% | 31% | 30% | 1% | 62% | 0% | 11% | 5% | 8% | 0% | 0% | 3% | 0% | 3% | 41%
8 | c1ccc(Oc2ccc(Nc3ccnc4cc(-c5ccc(CN6CCCCC6)o5)ccc34)cc2)nc1 [GW567143] | 100% | 0% | 0% | 50% | 11% | 25% | 0% | 7% | 37% | 0% | 2% | 14% | 0% | 13% | 0% | 29% | 20% | 0% | 4% | 0%
9 | Cc1ccc(C)c(NC(=O)Nc2ccc(C)c(-c3ccc(C(=O)Nc4ccncc4)cc3)c2)c1 [GSK1398473] | 3% | 0% | 81% | 22% | 0% | 6% | 0% | 0% | 4% | 0% | 0% | 0% | 0% | 24% | 21% | 26% | 0% | 34% | 0% | 0%
10 | Cn1cc(-c2ccc3c(c2)CCN3C(=O)Cc2cc(F)cc(F)c2F)c2c(N)ncnc21 [GSK2634140] | 98.9% | 0% | 12% | 38% | 68% | 21% | 0% | 5% | 1% | 11% | 38% | 0% | 54% | 0% | 0% | 43% | 85% | 42% | 4% | 0%
11 | Cn1cc(-c2ccc3c(c2)CCN3C(=O)Cc2cc(F)cc(C(F)(F)F)c2)c2c(N)ncnc21 [GSK2635225] | 33% | 0% | 0% | 63% | 21% | 7% | 4% | 0% | 2% | 0% | 78% | 42% | 72% | 5% | 0% | 19% | 39% | 10% | 0% | 0%
12 | CCn1cnc2c(NCc3ccccc3)ncnc21 [SKF-96418] | 38% | 9% | 0% | 0% | 0% | 12% | 17% | 0% | 0% | 0% | 0% | 27% | 0% | 0% | 0% | 0% | 0% | 14% | 5% | 0%
13 | O=C(Nc1n[nH]c2nc(-c3cccc(O)c3)ccc12)C1CC1 [SB-711805] | 95.9% | 0% | 3% | 47% | 0% | 51% | 0% | 0% | 26% | 94.5% | 0% | 13% | 3% | 0% | 0% | 0% | 0% | 0% | 0% | 0%
14 | Cc1cccc(Nc2nc(N[C@H]3CCCC[C@H]3N)ncc2C(N)=O)c1.Cl [GSK986310] | 98.4% | 5% | 0% | 64% | 0% | 73% | 0% | 0% | 17% | 13% | 85% | 40% | 76% | 13% | 0% | 44% | 34% | 0% | 52% | 34%
15 | Nc1ncnc2scc(-c3ccc(NC(=O)Cc4cc(F)ccc4F)cc3)c12.O=C(O)C(F)(F)F [SB-731254-M] | 99.7% | 11% | 4% | 14% | 0% | 35% | 0% | 0% | 47% | 60% | 0% | 28% | 34% | 0% | 4% | 20% | 42% | 0% | 30% | 24%
16 | CN(c1ccc(NC(=O)N2CCN(CCCN3CCOCC3)CC2)cc1)c1ccnc(Nc2ccc(CS(C)(=O)=O)cc2)n1.Cl [GW830899] | 80% | 0% | 0% | 0% | 67% | 0% | 0% | 33% | 0% | 0% | 13% | 29% | 1% | 19% | 15% | 0% | 0% | 0% | 0% | 0%
17 | Cc1ccc(NC(=O)c2cccc(N3CCCCC3)c2)cc1-c1ccc(C(=O)NCC2CC2)cc1 [GSK1917008] | 20% | 35% | 0% | 18% | 0% | 0% | 0% | 10% | 18% | 0% | 0% | 17% | 12% | 17% | 0% | 37% | 13% | 34% | 13% | 1%
18 | Cc1ccc(NC(=O)c2ccnc(N3CCCCC3)c2)cc1-c1ccc(C(=O)NCC2CC2)cc1 [GW775610] | 1% | 6% | 0% | 3% | 0% | 5% | 0% | 0% | 33% | 0% | 0% | 0% | 4% | 0% | 9% | 4% | 13% | 32% | 30% | 0%
19 | CNc1nccc(-c2ccc3c(N)n[nH]c3c2)n1 [GSK2206003] | 49% | 9% | 61% | 21% | 0% | 59% | 0% | 41% | 97.9% | 76% | 4% | 0% | 10% | 0% | 0% | 10% | 30% | 0% | 13% | 0%
20 | COc1cccc(C2=C(Nc3cccc(O)c3)C(=O)NC2=O)c1 [SB-390771] | 71% | 2% | 27% | 18% | 21% | 18% | 20% | 11% | 5% | 0% | 21% | 0% | 4% | 18% | 0% | 0% | 13% | 12% | 0% | 7%
21 | COc1cccc(NC(=O)NCCNc2ccnc(Nc3ccc(F)cc3)n2)c1 [GSK1379879] | 40% | 0% | 0% | 0% | 0% | 2% | 30% | 12% | 7% | 0% | 0% | 0% | 0% | 34% | 3% | 37% | 0% | 15% | 0% | 0%
